Here are results for 13 compounds from the supplement of paper PMC10127200.

Assay in all cases: Euclidean distance of Cell Painting phenotypic profile (signed KS, 77 features) to DMSO centroid (dimensionless distance); 5 or 10 uM (library dependent); higher = stronger phenotypic change vs DMSO (phenoactivity)
Common to all, as to conditions: 48 h

In one experiment the test system is 786-O. The essentials: (§1)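 Stained cells were imaged confocally at 20X with 9 fields per well, after 48 h of exposure to library compounds at 10 or 5 uM (set by library; 0.1% DMSO final). The cells were five cancer lines and a healthy fibroblast line. From the images, Harmony extracted 77 features, each expressed as a signed Kolmogorov-Smirnov statistic relative to same-plate vehicle wells. Phenoactivity is measured as Euclidean distance to the median vehicle profile, using plate-position-corrected, correlation-weighted profiles averaged across replicates at the top dose.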

The test system of another experiment is A549. An outline of the steps: as §1
In the next experiment the test system is DU145. An outline of the steps:
as §1

Another experiment concerns FB. An outline of the steps: as §1
For another experiment, the system named is HEPG2. The essentials: as §1
For the next experiment, the system named is OVCAR4. The essentials: as §1

Where a name gives a salt, the structure may show the parent alone.

Consider `CC(=O)OCC1=C(C(=O)O)N2C(=O)[C@@H](NC(=O)Cc3cccs3)[C@H]2SC1` [Cephalothin], for which the Euclidean distance stood at 1.38 in the experiment with 786-O; 0.786 in the experiment on A549; 0.824 in the experiment on DU145; 1.24 in the experiment on FB; 1.28 in the experiment on HEPG2; 1.23 with OVCAR4.

Consider `Cc1cc2c(cc1S(N)(=O)=O)S(=O)(=O)CCC2` [Meticrane], for which the Euclidean distance with 786-O amounted to 0.951; with A549, 0.864; in the experiment on DU145, 2.26; in the experiment with FB, 0.946; in the experiment with HEPG2, 1.17; in the experiment with OVCAR4, 0.99.

For `C[C@@H]1NC(=O)[C@@H](N)CNC(=O)[C@H](C2CCNC(=N)N2)NC(=O)/C(=C/NC(N)=O)NC(=O)[C@H](CNC(=O)CC(N)CCCN)NC1=O.N=C1NCC[C@H]([C@@H]2NC(=O)/C(=C/NC(N)=O)NC(=O)[C@H](CNC(=O)C[C@@H](N)CCCN)NC(=O)[C@H](CO)NC(=O)[C@@H](N)CNC2=O)N1` [Capreomycin Sulfate], the Euclidean distance was 0.925 in the experiment on 786-O; 0.995 with A549; 1.37 with DU145; 1.11 in the experiment on FB; 0.78 in the experiment with HEPG2; 1.14 in the experiment on OVCAR4.

Consider `CCCCN1CCCCC1C(=O)Nc1c(C)cccc1C` (stereo not drawn) [Bupivacaine HCl], for which the Euclidean distance in the experiment on 786-O came to 1.38; in the experiment on A549 it was 0.594; in the experiment on DU145, 1.45; with FB it was 0.904; in the experiment with HEPG2, 0.991; in the experiment on OVCAR4 it was 1.15.

In the case of `Cc1nc(Nc2ccc(F)cc2)nc(N2CCc3ccccc3C2C)c1C` (stereo not drawn) [Revaprazan Hydrochloride], the Euclidean distance in the experiment on 786-O stood at 1.38; in the experiment on A549, 1.19; with DU145, 1.06; with FB, 1.28; in the experiment with HEPG2, 1.21; in the experiment with OVCAR4, 1.13.

With `Nc1nc2c(ncn2COCCO)c(=O)[nH]1` [Aciclovir], the Euclidean distance was found to be 1.1 in the experiment with 786-O; 1.17 in the experiment on A549; 1.08 with DU145; 1.32 in the experiment on FB; 1.25 in the experiment with HEPG2; 1.37 with OVCAR4.

As to `CCOc1ccc(NC(C)=O)cc1` [Phenacetin], the Euclidean distance in the experiment on 786-O came out at 1.38; with A549 it was 0.916; in the experiment with DU145, 1.56; in the experiment on FB, 0.94; in the experiment with HEPG2, 0.469; in the experiment with OVCAR4, 1.83.

For `CCn1cc(C(=O)O)c(=O)c2cc(F)c(N3CCN(C)CC3)cc21` [Pefloxacin Mesylate], the Euclidean distance in the experiment on 786-O was 1.56; in the experiment with A549, 0.826; in the experiment with DU145 it was 0.983; in the experiment with FB, 1.04; in the experiment with HEPG2, 1.02; with OVCAR4 it was 1.3.

Consider `CCOc1nc2cccc(C(=O)OC(C)OC(=O)OC3CCCCC3)c2n1Cc1ccc(-c2ccccc2-c2nn[nH]n2)cc1` (stereo not drawn) [Candesartan Cilexetil], for which the Euclidean distance stood at 1.1 with 786-O; 0.605 with A549; 1.35 in the experiment with DU145; 0.788 in the experiment on FB; 1.82 in the experiment on HEPG2; 1.29 in the experiment on OVCAR4.

As for `C[C@H](CS)C(=O)N1CCC[C@H]1C(=O)O` [Captopril], the Euclidean distance came to 1.01 in the experiment with 786-O; 1.13 in the experiment with A549; 0.669 in the experiment with DU145; 0.971 in the experiment with FB; 2.08 with HEPG2; 0.714 in the experiment with OVCAR4.

As to `CCn1cc(C(=O)O)c(=O)c2cc(F)c(N3CCNCC3)cc21` [Norfloxacin], the Euclidean distance in the experiment on 786-O was 1.28; in the experiment on A549 it was 0.791; in the experiment with DU145, 0.924; in the experiment on FB it was 1.26; in the experiment with HEPG2, 0.65; in the experiment on OVCAR4 it was 1.01.

As for `Cc1ccc(Sc2cncc3sc(C(N)=O)cc23)cc1`, the Euclidean distance turned out to be 1.1 with 786-O; 1.05 in the experiment with A549; 0.78 with DU145; 1.61 in the experiment on FB; 1.24 in the experiment on HEPG2; 0.995 in the experiment with OVCAR4.

In the case of `CO[C@@H]1[C@@H](O[C@@H]2O[C@H](C)[C@@H](O[C@H]3C[C@@](C)(O)[C@@H](OC(=O)CC(C)C)[C@H](C)O3)[C@H](N(C)C)[C@H]2O)[C@@H](CC=O)C[C@@H](C)[C@@H](O)/C=C/C=C/C[C@@H](C)OC(=O)C[C@H]1OC(C)=O` [Josamycin], the Euclidean distance in the experiment on 786-O is 1.22; with A549 it was 1.07; in the experiment with DU145, 0.712; with FB it was 1.59; in the experiment with HEPG2, 1.01; with OVCAR4, 1.06.
